# According to PubChem BioAssay (NCATS):
# Inconclusive results are not listed. Entries that show only a call come without a potency. Active and inactive are the calls of the source. Unless noted, calls follow the shape of the dose curve; as a rule, active = well fitted curve in the direction sought with a large enough effect; inconclusive = small, poorly fitted or top-dose-only effect, or another doubt; inactive = no such curve, though single readings can be large; an effect the other way counts as inactive or inconclusive.
# Experiments:
# [1] = qHTS for Inhibitors of the Functional Ribonucleoprotein Complex (vRNP) of Lassa (LASV) Arenavirus: LASV Primary Screen - GLuc reporter signal (AID 1347082; calls by dose curve; tested in HEK293 reporter line; also: nearly all actives have a fitted effect of over 60% in size)
# [2] = qHTS Assay for Identifying Gametocytocidal Compounds (AID 743244);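 also: actives lower the fluorescent signal which means gametocytes are killed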; details: P. falciparum 3D7 stage III-V gametocytes, alamarBlue, 72 h; max response: stronger effect = lower value
# Method in brief: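 3D7 gametocytes, stages III–V, 20,000/well; cpd 72 h, 37 °C/5% CO2; + alamarBlue 24 h; fluor. Ex 525/Em 598.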
# [3] = P-glycoprotein substrates identified in KB-8-5-11 adenocarcinoma cell line, qHTS therapeutic library screen (AID 1346987); also: potency is read from the fitted curve at half-maximal effect; nearly all actives have a fitted effect of over 65% in size
# Method in brief: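 Luminescence from CellTiter-Glo, read 5 min after addition, quantified survival of KB-8-5-11 (P-gp-overexpressing) cells exposed to compounds for 72 h. AC50 was derived from concentration-response curves.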
# [4] = P-glycoprotein substrates identified in KB-3-1 adenocarcinoma cell line, qHTS therapeutic library screen (AID 1346986);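 also: potency is read from the fitted curve at half-maximal effect; potency is for cytotoxicity meaning loss of cell viability; nearly all actives have a fitted effect of over 60% in size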
# Method in brief: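 In 1536-well format, 500 cells/well received pinned compound titrations and were incubated 72 h, 5% CO2. Viability was read by CellTiter-Glo; cytotoxic if AC50 < 10 uM and efficacy >50%.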
# [5] = Primary qHTS for inhibitors of nuclear receptor binding SET domain protein 2 (NSD2) in an isogenic RCH-ACV NSD2 p.E1099K mutant (9B) (AID 1645876); also: potency is read from the fitted curve at half-maximal effect; nearly all actives have a fitted effect of over 70% in size
# [6] = Primary qHTS for inhibitors of nuclear receptor binding SET domain protein 2 (NSD2) in an RCH-ACV wild type WT cells (2C) (AID 1645877); also: potency is read from the fitted curve at half-maximal effect; nearly all actives have a fitted effect of over 70% in size
# [7] = biological target: Catechol O-methyltransferase (Homo sapiens) (UniProt P21964); experiment: Confirmatory Screen for Target Class Profiling of Small Molecule Inhibitors of Methyltransferases (AID 1745852; calls by dose curve; also: potency is read from the fitted curve at half-maximal effect); details: MTase-Glo luminescence, SAH detection, recombinant enzyme; measured here: COMT max response; stronger effect = lower value
# Chain of Catechol O-methyltransferase (Homo sapiens) (P21964 whole entry, looked up): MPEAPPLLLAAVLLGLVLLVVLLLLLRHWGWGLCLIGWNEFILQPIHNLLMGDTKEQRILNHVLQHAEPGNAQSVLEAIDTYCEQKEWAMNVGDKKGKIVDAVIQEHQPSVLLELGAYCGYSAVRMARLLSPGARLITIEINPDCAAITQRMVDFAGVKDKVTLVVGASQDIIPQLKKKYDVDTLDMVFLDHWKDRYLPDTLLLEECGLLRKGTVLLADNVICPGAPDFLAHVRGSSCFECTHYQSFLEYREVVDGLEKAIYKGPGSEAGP
# [8] = biological target: Guanidinoacetate N-methyltransferase (Homo sapiens) (UniProt Q14353); experiment: as above; details: activity change, negative = inhibition: at 57.3 µM (top of the series) unless noted
# [9] = biological target: Nicotinamide N-methyltransferase (Homo sapiens) (UniProt P40261); experiment: as above; details: MTase-Glo luminescence, SAH detection, recombinant enzyme; measured here: NNMT max response; stronger effect = lower value
# Chain of Nicotinamide N-methyltransferase (Homo sapiens) (P40261 whole entry, looked up): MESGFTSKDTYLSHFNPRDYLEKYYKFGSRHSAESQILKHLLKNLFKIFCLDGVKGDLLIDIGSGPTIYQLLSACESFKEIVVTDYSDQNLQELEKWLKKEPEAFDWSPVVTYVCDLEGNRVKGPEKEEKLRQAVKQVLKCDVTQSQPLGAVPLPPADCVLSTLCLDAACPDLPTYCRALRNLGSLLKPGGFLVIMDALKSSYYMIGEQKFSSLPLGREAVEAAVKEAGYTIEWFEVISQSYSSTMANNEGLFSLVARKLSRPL
# [10] = biological target: Phenylethanolamine N-methyltransferase (Homo sapiens) (UniProt P11086); experiment: as above; details: MTase-Glo luminescence, SAH detection, recombinant enzyme; measured here: PNMT max response; stronger effect = lower value
# Chain of Phenylethanolamine N-methyltransferase (Homo sapiens) (P11086 whole entry, looked up): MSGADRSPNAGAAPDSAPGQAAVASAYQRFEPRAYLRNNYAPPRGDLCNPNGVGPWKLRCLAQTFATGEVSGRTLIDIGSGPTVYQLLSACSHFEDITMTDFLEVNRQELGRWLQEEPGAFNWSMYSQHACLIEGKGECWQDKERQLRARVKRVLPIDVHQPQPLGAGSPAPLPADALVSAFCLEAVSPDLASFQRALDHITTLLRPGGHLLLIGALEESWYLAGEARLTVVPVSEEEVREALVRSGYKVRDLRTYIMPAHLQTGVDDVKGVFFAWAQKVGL
# [11] = biological target: Glutathione peroxidase 1 (Homo sapiens) (UniProt P07203); experiment: Primary qHTS Assay for Inhibitors of Recombinant Selenoprotein Glutathione Peroxidase 1 (GPX1) (AID 1845191); also: nearly all actives have a fitted effect of over 65% in size
# Chain of Glutathione peroxidase 1 (Homo sapiens) (P07203 whole entry, looked up): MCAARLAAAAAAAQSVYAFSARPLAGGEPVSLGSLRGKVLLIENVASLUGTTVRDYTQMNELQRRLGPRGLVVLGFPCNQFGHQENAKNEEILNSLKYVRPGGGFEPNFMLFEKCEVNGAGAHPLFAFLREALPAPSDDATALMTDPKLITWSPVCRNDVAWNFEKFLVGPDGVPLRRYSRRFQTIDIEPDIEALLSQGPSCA
# Method in brief: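 GR-coupled readout: NADPH consumption tracked by fluorescence, ex 340/em 450 nm, at t=0 and after 15 min at RT. Final mix 10 nM GPX1, 1 mM GSH, 0.5 mM CHP, 0.5 mM NADPH, 100 nM GR, 0.01% BSA, following 30 min enzyme–compound preincubation.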
# [12] = biological target: Alpha-galactosidase (Coffea arabica) (UniProt Q42656); experiment: Counterscreen for Glucocerebrosidase Inhibitors: qHTS Assay for Coffee Bean alpha-Galactosidase at pH 4.5 (AID 957)
# Chain of Alpha-galactosidase (Coffea arabica) (Q42656 whole entry, looked up): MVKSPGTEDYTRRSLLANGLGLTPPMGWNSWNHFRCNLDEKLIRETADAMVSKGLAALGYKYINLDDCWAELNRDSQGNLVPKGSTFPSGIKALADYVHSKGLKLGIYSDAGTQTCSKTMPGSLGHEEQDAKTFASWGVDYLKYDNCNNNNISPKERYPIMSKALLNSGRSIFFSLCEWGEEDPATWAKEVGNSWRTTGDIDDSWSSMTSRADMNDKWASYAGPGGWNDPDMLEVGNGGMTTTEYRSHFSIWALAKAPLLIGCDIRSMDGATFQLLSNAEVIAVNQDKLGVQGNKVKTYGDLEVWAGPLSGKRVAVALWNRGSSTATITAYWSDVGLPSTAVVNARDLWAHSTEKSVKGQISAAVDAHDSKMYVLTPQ
# Method in brief: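 Enzyme is added first (2 nM final), then compounds titrated from 0.7 nM to 77 uM, then 80 uM 4-methylumbelliferyl alpha-D-galactopyranoside; after 20 min at room temperature a pH 10 NaOH/glycine stop precedes fluorescence reading at 365/440 nm.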
# [13] = biological target: Alpha-galactosidase (Coffea arabica) (UniProt Q42656); experiment: Counterscreen for Glucocerebrosidase Inhibitors: qHTS Assay for Coffee Bean alpha-Galactosidase at pH 5.9 (AID 998)
# Method in brief: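 Enzyme 2 nM + cpd (0.7 nM–77 uM titration) + 4-MU-alpha-Gal 80 uM, pH 5.9 citrate/Tween-20, RT 20 min, NaOH/glycine stop pH 10, fluor 365/440. Normalized to no-enzyme and full-activity controls; Hill-fit AC50.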
# [14] = High Content Imaging Cell-Based qHTS for Inhibitors of the mTORC1 Signaling Pathway in MEF (Tsc2-/-, p53-/-) Cells (AID 2666);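 also: percent of cells scored positive for phospho-rpS6 Ser235/236 immunostaining by imaging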
# Method in brief: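 MEF Tsc2-/- p53-/- (empty vector), DMEM/10% FBS; cpd 24 h 37 °C; PFA fix, Alexa-488 p-rpS6 S235/236 Ab, Hoechst; imaged; rapamycin-defined inhibition; % positive cells/well.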
# [15] = Validation screen for inhibitors of Lassa infection (AID 463096; calls by dose curve)
# [16] = biological target: M-phase phosphoprotein 8 (Homo sapiens) (UniProt Q99549); experiment: qHTS Validation Assay for Inhibitors for MPP8 Chromodomain Interactions with Methylated Histone Tails (AID 488949);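 also: AlphaScreen signal from MPP8 chromodomain bound to biotinylated H3K9me3 peptide; top concentration of the series differs between compounds; nearly all actives have a fitted effect of over 55% in size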
# Chain of M-phase phosphoprotein 8 (Homo sapiens) (Q99549 whole entry, looked up): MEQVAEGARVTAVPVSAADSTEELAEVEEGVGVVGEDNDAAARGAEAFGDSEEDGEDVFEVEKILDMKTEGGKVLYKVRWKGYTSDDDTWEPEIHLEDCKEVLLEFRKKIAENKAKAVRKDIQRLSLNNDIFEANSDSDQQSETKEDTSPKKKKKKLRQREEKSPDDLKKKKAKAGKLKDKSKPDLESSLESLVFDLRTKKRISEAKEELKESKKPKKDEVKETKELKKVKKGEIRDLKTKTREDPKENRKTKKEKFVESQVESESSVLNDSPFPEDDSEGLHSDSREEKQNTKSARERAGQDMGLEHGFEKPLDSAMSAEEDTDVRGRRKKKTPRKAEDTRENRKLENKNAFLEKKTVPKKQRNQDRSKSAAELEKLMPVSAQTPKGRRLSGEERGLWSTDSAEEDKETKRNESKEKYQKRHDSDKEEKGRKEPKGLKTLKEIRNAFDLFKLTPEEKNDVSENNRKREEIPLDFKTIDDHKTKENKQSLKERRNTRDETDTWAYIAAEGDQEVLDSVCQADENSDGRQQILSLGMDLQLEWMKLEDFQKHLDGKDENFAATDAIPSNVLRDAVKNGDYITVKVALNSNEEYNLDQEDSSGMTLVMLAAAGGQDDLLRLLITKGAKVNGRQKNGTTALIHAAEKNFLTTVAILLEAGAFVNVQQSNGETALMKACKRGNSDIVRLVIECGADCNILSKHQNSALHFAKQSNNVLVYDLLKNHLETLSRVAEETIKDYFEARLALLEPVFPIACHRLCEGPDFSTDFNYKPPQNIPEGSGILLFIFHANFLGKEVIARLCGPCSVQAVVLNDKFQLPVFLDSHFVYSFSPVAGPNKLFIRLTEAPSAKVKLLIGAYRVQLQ
# Method in brief: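 Disruption of the preformed MPP8–trimethyl-H3K9 peptide complex (both 50 nM, 30 min, RT) is measured after 30 min compound exposure, using AlphaScreen proximity beads; aurintricarboxylic acid titration serves as plate control.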
# [17] = Inducers of the Endoplasmic Reticulum Stress Response (ERSR) in human glioma: Validation (AID 504836)
# Method in brief: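 Stably transfected U87-MG glioma cells carrying a GRP78-based luciferase sensor; 16 h compound incubation. Luminescence end-point read 10 min after Bright-Glo addition at room temperature.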
# [18] = biological target: Ubiquitin carboxyl-terminal hydrolase 1 (Homo sapiens) (UniProt O94782); experiment: Inhibitors of USP1/UAF1: Pilot qHTS (AID 504865);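 also: rhodamine fluorescence freed from ubiquitin-rhodamine substrate followed over time; top concentration of the series differs between compounds; nearly all actives have a fitted effect of over 35% in size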
# Chain of Ubiquitin carboxyl-terminal hydrolase 1 (Homo sapiens) (O94782 whole entry, looked up): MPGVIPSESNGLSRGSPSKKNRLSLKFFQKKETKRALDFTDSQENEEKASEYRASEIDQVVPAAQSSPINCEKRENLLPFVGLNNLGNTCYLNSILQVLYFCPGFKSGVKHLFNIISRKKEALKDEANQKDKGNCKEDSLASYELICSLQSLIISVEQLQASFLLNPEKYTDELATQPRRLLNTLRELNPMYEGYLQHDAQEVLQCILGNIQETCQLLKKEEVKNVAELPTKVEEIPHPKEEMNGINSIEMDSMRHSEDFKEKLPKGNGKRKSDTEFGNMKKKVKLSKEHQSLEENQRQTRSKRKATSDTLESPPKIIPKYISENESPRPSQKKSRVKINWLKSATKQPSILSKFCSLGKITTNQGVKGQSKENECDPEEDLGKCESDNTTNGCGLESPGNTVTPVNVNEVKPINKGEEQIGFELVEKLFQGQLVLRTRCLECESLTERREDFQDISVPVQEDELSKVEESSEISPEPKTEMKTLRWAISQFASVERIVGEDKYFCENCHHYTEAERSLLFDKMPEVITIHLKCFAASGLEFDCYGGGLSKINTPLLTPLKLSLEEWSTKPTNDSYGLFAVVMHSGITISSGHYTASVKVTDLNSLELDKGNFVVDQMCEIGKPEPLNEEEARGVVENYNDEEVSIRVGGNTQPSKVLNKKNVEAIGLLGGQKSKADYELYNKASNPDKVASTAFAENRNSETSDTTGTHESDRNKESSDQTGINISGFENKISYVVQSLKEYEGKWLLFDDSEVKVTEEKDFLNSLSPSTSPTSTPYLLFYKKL
# Method in brief: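 Kinetic fluorescence assay: 1nM USP1/UAF1, 15 min compound preincubation, then 150nM Ub-Rho; 480/540 nm.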
# [19] = HTS Assay for Allosteric Antagonists of the Human D2 Dopamine Receptor: Hit Validation in HTRF (AID 624455);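 also: stable D1 dopamine receptor cell line scored for blocking the D1 response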
# Method in brief: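 Inhibition of the D1-mediated response is measured by HTRF in cells that stably express the D1 dopamine receptor. Compounds reaching this step are hits from calcium-flux antagonism testing at EC80 dopamine in inducible Hek293 Trex D2 cells.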
# [20] = biological target: Arylsulfatase A (Homo sapiens) (UniProt P15289); experiment: qHTS screen for enhancers of Arylsulfatase A (ASA1): LOPAC Validation Assay (AID 720538)
# Chain of Arylsulfatase A (Homo sapiens) (P15289 whole entry, looked up): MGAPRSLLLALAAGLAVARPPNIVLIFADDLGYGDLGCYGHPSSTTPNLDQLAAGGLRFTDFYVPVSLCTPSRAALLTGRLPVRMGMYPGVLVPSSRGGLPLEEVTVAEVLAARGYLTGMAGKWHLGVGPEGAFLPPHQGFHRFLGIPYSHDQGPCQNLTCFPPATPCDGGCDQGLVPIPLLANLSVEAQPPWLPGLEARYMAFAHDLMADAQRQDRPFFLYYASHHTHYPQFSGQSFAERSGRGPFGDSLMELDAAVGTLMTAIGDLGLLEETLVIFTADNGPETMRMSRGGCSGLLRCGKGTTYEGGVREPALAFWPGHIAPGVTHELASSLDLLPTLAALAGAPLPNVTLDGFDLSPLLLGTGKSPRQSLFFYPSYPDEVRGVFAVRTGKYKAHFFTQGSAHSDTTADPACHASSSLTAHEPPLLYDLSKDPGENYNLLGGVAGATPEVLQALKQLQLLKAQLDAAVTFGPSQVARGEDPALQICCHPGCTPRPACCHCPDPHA
# Method in brief: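 First, ASA-I179S fibroblasts from an MLD patient adhered for 6 hrs. Next, compounds were added for 48h. Then pNCS substrate (0.5mM final) with lysis buffer reacted 14h at room temperature before NaOH stop and fluorescence measurement.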
# [21] = biological target: Parathyroid hormone/parathyroid hormone-related peptide receptor (Homo sapiens) (UniProt Q03431); experiment: qHTS for PTHR1 Agonists: Optimization Screen against the NCGC LOPAC library (AID 1347079);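 also: GloSensor cAMP luminescence in HEK-293 GP2 cells expressing human PTHR1 with IBMX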
# Chain of Parathyroid hormone/parathyroid hormone-related peptide receptor (Homo sapiens) (Q03431 whole entry, looked up): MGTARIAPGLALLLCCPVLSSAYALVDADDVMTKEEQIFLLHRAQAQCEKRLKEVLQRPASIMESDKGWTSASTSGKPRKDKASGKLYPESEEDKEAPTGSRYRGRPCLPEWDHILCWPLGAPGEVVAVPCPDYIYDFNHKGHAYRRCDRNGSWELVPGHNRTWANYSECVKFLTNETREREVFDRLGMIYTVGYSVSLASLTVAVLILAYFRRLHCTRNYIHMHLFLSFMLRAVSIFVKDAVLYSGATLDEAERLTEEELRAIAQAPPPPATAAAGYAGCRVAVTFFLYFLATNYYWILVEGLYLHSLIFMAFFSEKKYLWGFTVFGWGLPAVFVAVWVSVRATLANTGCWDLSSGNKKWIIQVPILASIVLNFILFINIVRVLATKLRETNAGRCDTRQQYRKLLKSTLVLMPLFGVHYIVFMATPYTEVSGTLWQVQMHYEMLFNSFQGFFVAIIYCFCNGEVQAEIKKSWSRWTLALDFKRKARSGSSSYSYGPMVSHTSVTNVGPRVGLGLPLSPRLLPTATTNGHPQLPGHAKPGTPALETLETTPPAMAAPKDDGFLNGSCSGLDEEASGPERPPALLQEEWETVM
# Method in brief: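 HEK-293 GP2 cells, PTHR1 + GloSensor cAMP; 3000 cells/well, o/n. Luciferin + IBMX 0.5mM each (stock), 1 hr 37C. Cpd titration, 1 hr 37C. Lum after 15 min RT. Ctrl M-PTH(1-15) top 10uM.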
# [22] = qHTS for Inhibitors of the Functional Ribonucleoprotein Complex (vRNP) of Lassa (LASV) Arenavirus: Viability assay - alamar blue signal for LASV Primary Screen (AID 1347083; calls by dose curve; tested in HEK293 reporter line; also: nearly all actives have a fitted effect of over 80% in size)
# [23] = qHTS for Inhibitors of the Functional Ribonucleoprotein Complex (vRNP) of Lymphocytic Choriomeningitis Arenaviruses (LCMV): Viability assay - alamar blue signal for LCMV Primary Screen (AID 1347085; calls by dose curve; tested in HEK293 reporter line; also: nearly all actives have a fitted effect of over 80% in size)
# [24] = biological target: Nucleoprotein (Lymphocytic choriomeningitis virus (strain Armstrong)) (UniProt P09992); experiment: qHTS for Inhibitors of the Functional Ribonucleoprotein Complex (vRNP) of Lymphocytic Choriomeningitis Arenaviruses (LCMV): LCMV Primary Screen - GLuc reporter signal (AID 1347086; calls by dose curve; also: nearly all actives have a fitted effect of over 70% in size)
# [25] = Drug repurposing screens with cells derived from glioblastoma tumor samples (AID 1345199); details: GBM patient neurospheres viability, ATP luminescence, 48 h; Potency: tumour line A; series mostly up to 45.9 µM; also: nearly all actives have a fitted effect of over 40% in size
# Method in brief: (§1)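 Primary testing used CD133+ neurospheres from four GBM patients, seven concentrations, 48 h exposure and ATP-based viability; confirmation added three slower-growing patient lines.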
# [26] = tested on: astro; experiment: as above; details: viability, ATP luminescence, 48 h; series mostly up to 45.9 µM
# Method in brief: as §1
# [27] = Primary qHTS for inhibitors of SARS-S pseudo-typed particle cell entry (AID 1479145; calls by dose curve; also: nearly all actives have a fitted effect of over 45% in size)
# [28] = Primary qHTS for Huh7 cytotoxicity: counterscreen for inhibitors of MERS-S pseudotyped particle cell entry (AID 1479147; calls by dose curve); details: outcome: dose series up to 57.1 µM unless noted
# [29] = Primary qHTS for inhibitors of MERS-S pseudo-typed particle cell entry (AID 1479149; calls by dose curve; also: nearly all actives have a fitted effect of over 60% in size)
# [30] = Primary qHTS for Vero E6 cytotoxicity: counterscreen for inhibitors of SARS-S pseudo-typed particle cell entry (AID 1479150; calls by dose curve); details: outcome: dose series up to 57.1 µM unless noted
# [31] = Cytotoxicity counterscreen for inhibitors of SARS-CoV-2 cell entry (AID 1645845; calls by dose curve; also: nearly all actives have a fitted effect of over 50% in size)
# Method in brief: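 Counterscreen run in the same HEK293-ACE2 line as the pseudotyped-particle entry assay, without particles. Viability after 48 h at 37 C was read as ATP luminescence, scaled between cell-containing and cell-free wells.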
# [32] = Primary qHTS to identify inhibitors of SARS-CoV-2 cell entry (AID 1645846; calls by dose curve; also: nearly all actives have a fitted effect of over 45% in size); details: activity change, negative = inhibition: at 57.1 µM (top of the series) unless noted
# Method in brief: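 Data are normalized to wells receiving SARS-CoV-2-S pseudoparticles and those given bald particles. Entry signal was luciferase luminescence in stable hACE2 Expi293F cells, 48 hr post-infection, after 1 hr compound pretreatment.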
# [33] = biological target: Phospholipid hydroperoxide glutathione peroxidase GPX4 (Homo sapiens) (UniProt P36969); experiment: Primary qHTS Assay for Inhibitors of Recombinant Selenoprotein Glutathione Peroxidase 4 (GPX4) (AID 1845192); also: nearly all actives have a fitted effect of over 65% in size
# Chain of Phospholipid hydroperoxide glutathione peroxidase GPX4 (Homo sapiens) (P36969 whole entry, looked up): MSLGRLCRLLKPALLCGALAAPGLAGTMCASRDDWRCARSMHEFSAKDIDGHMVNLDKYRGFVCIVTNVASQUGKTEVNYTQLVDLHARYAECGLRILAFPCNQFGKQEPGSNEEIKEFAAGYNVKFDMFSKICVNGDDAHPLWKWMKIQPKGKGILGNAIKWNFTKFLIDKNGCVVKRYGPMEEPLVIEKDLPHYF
# Method in brief: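 Steps: GPX4 plus compound, 30 min RT; add GR/GSH/NADPH master mix; start with cumene hydroperoxide; read 340/450 nm fluorescence at 0 and 15 min. Finals were 200 nM GPX4, 1 mM GSH, 0.5 mM CHP, 0.5 mM NADPH, 100 nM GR.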
# [34] = biological target: Luciferin 4-monooxygenase (Photinus pyralis) (UniProt P08659); experiment: Biochemical firefly luciferase enzyme assay for NPC (AID 624030);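 also: purified P. pyralis luciferase at 10 nM with luciferin and ATP substrate; nearly all actives have a fitted effect of over 70% in size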
# Method in brief: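 Purified P. pyralis luciferase at 10 nM in 50 mM Tris Acetate (final), luminescence read within 5 minutes of enzyme addition to compounds. Activity normalised to PTC124 versus DMSO; concentration-response curves classed by r2, magnitude and activity.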
# [35] = biological target: Cytochrome P450 2D6 (Homo sapiens) (UniProt P10635); experiment: Cytochrome P450 family 2 subfamily D member 6 (CYP2D6) small molecule antagonists: luciferase biochemical (cell-free) qHTS assay (AID 1645840; active = well fitted curve in the direction sought with a large enough effect in the repeat runs; an effect the other way counts as inactive or inconclusive; also: potency is read from the fitted curve at half-maximal effect; nearly all actives have a fitted effect of over 55% in size)
# Method in brief: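 P450-Glo CYP2D6 system: proluciferin substrate converted by enzyme to luciferin, read by luminescence proportional to activity. Enzyme-substrate mix with compound 10 min at room temperature, then NADPH regeneration 1 h before detection reagent.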
# [36] = biological target: Cytochrome P450 2C9 (Homo sapiens) (UniProt P11712); experiment: Cytochrome P450 family 2 subfamily C member 9 (CYP2C9) small molecule antagonists: luciferase biochemical (cell-free) qHTS assay (AID 1645842; active = well fitted curve in the direction sought with a large enough effect in the repeat runs; an effect the other way counts as inactive or inconclusive; also: potency is read from the fitted curve at half-maximal effect; nearly all actives have a fitted effect of over 55% in size)
# Chain of Cytochrome P450 2C9 (Homo sapiens) (P11712 whole entry, looked up): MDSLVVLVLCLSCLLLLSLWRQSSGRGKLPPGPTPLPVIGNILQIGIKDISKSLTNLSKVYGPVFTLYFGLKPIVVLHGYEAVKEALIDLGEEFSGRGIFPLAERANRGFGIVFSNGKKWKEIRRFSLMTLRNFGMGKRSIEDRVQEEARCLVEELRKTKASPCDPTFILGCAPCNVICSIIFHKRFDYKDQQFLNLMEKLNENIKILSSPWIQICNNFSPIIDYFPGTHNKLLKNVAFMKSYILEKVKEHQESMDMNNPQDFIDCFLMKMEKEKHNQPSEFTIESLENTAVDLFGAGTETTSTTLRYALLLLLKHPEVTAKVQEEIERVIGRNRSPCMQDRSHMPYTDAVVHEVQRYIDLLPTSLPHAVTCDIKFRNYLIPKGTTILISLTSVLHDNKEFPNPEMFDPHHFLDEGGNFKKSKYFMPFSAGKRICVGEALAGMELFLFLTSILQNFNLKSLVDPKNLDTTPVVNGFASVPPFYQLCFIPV
# Method in brief: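 P450-Glo CYP2C9 system: proluciferin substrate with enzyme in mix containing 0.4% BSA, 10 min at room temperature, then NADPH regeneration solution added and incubated 1 h at 37C. Detection reagent stopped reaction; luminescence read after 20 min as RLU.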
smiles,measurement,setting,value
C=CC(C)(C)c1[nH]cnc1/C=C1\NC(=O)C(C(C)C)NC1=O (centres undefined),Potency,[1],inactive
C#C[C@]1(OC(=O)CCCCCC)CC[C@H]2[C@@H]3CCC4=CC(=O)CC[C@@H]4[C@H]3CC[C@@]21C,max response,[2],-5.44% (inactive)
same,Potency,[3],20600 nM (active)
CC(C)(O)/C=C/C(=O)[C@](C)(O)[C@H]1[C@H](O)C[C@@]2(C)[C@@H]3CC=C4[C@@H](C=C(O)C(=O)C4(C)C)[C@]3(C)C(=O)C[C@]12C,Potency,[4],94.4 nM (active)
same,Potency,[3],237 nM (active)
same,Potency,[5],42.2 nM (active)
same,Potency,[6],37.6 nM (active)
CC1Oc2cc3c(-c4c(O)cc(O)c5c(O)c6c(cc45)OC(C)C(C)C6=O)c(O)cc(O)c3c(O)c2C(=O)C1C (centres undefined),Potency,[4],5800 nM (active)
same,Potency,[3],8200 nM (active)
same,Potency,[5],1300 nM (active)
same,Potency,[6],1160 nM (active)
same,activity,[7],-48.2%
same,Potency,[8],24100 nM (active)
same,activity,[9],-21.1%
same,activity,[10],-60.9%
same,Potency,[11],inactive
C1CCc2nnnn2CC1,outcome,[12],inactive
same,outcome,[13],inactive
same,Potency,[14],inactive
same,Potency,[15],inactive
same,Potency,[16],inactive
same,outcome,[17],inactive
same,Potency,[18],inactive
same,outcome,[19],inactive
same,Potency,[20],inactive
same,outcome,[21],inactive
same,Potency,[1],inactive
same,Potency,[22],inactive
same,Potency,[23],inactive
same,Potency,[24],inactive
c1ccc2c(c1)Sc1ccccc1N2C[C@@H]1CN2CCC1CC2,max response,[2],-2.33% (inactive)
same,Potency,[25],inactive
same,Potency,[26],inactive
C[C@]12CC[C@H]3[C@@H](CCC4=CC(=O)CC[C@@]43C)[C@@H]1CC[C@@H]2OC(=O)CCc1ccccc1,max response,[2],3.81% (inactive)
same,Potency,[3],10000 nM (active)
same,Potency,[27],inactive
same,outcome,[28],inactive
same,Potency,[29],inactive
same,outcome,[30],inactive
same,Potency,[31],inactive
same,"activity change, negative = inhibition",[32],-18.9%
same,Potency,[11],inactive
same,Potency,[33],inactive
CCOP(=S)(OCC)SCSc1ccc(Cl)cc1,Potency,[34],inactive
same,max response,[2],-1.21% (inactive)
same,Potency,[35],9520 nM (active)
same,Potency,[36],213 nM (active)
same,Potency,[25],inactive
same,Potency,[26],inactive
